# “And” between values parts separate entries of the source, which are not always exact repeats. Identical values can stand only once. Among all 16,000 compounds or so, about 5,800 (36%) were called active. Not shown: some 23% with an inconclusive outcome. Calls follow the shape of the dose curve; as a rule, active = well fitted curve in the direction sought with a large enough effect; inconclusive = small, poorly fitted or top-dose-only effect, or effect the other way; inactive = no such curve, though single readings can be large or run the other way. This is one part of the list. Some compounds were tested as several samples or in several runs, with calls that do not always agree.
# Target: Cytochrome P450 2C19 (Homo sapiens) (UniProt P33261)
# Sequence (P33261 whole entry, looked up): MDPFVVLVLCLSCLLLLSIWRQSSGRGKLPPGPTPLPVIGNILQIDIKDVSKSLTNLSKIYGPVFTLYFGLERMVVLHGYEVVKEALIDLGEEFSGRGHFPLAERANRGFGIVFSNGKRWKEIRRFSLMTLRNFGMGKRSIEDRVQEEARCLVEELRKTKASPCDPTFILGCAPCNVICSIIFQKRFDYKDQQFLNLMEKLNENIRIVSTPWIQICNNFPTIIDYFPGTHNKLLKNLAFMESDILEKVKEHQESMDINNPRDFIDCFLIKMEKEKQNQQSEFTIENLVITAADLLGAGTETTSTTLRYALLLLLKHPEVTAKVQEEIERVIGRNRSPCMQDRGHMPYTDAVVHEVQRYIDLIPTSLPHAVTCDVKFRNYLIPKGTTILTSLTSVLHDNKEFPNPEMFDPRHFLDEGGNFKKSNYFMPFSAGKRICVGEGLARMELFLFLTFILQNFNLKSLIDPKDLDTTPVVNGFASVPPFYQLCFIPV
# Assay: Cytochrome panel assay with activity outcomes
# Settings: recombinant CYP, pro-luciferin dealkylation, luminescence, p450-cyp2c19; series mostly up to 57.1 µM; activity, negative = inhibition: at the top concentration
# % is scaled to controls: 0 for no effect and ±100 for the full control effect.
Structure (SMILES),"activity, negative = inhibition",AC50
O[C@@H]1[C@@H]2c3cc4c(cc3CN3CCC(=C[C@@H]1O)[C@H]23)OCO4,10.7% [at 25.6 µM] (inactive),
C[C@@]12CC[C@@H]3[C@H](CCC4=CC(=O)CC[C@]43C)[C@@H]1CC[C@@H]2C(=O)Cn1cnc2c(=S)nc[nH]c21,-3.21% [at 11.4 µM] (inactive),
O[C@@H](c1cc(-c2ccccc2)nc2c1ccc1ccccc12)[C@@H]1CCCCN1,-42.2% [at 11.4 µM] (inactive),
CCC1(CCSC(=N)N)C(=O)NC(=O)NC1=O,20.6% [at 11.4 µM] (inactive),
CC(C)[C@@]1(NC(=O)[C@@H]2C[C@H]3c4cccc5[nH]cc(c45)C[C@@H]3N(C)C2)O[C@@]2(O)[C@H]3CCCN3C(=O)[C@H](Cc3ccccc3)N2C1=O,,3.98 µM (active) and 5.01 µM (active)
CC(C)Oc1cccnc1N(C)C1CCN(Cc2ccccc2)CC1,-43% (inactive),
CC(=O)OCC(=O)[C@@H]1CC[C@H]2[C@H]3CC[C@H]4C[C@@H](O)CC[C@]4(C)[C@@H]3C(=O)C[C@@]12C,-17.1% [at 25.6 µM] (inactive),
CC(C)CN1CC2(CCN(C(=O)c3ccncc3)CC2)C1,,inactive
CC(Oc1ccc(-c2ccccc2)cc1)C(=O)O (stereo unspecified),,28.2 µM (active)
O=C(Oc1ccccc1)N1CCC2(CCCN(C(c3ccccc3)c3ccccc3)C2)CC1,15.4% (inactive),
O=C(NCCN1CCN(C(=O)C(c2ccccc2)c2ccccc2)CC1)C(=O)Nc1ccccc1,,25.1 µM (active)
C=C1[C@@H]2CC[C@H]3[C@@]4(C)C[C@@H](O[C@@H]5O[C@H](CO)[C@H](OS(=O)(=O)O)[C@@H](OS(=O)(=O)O)[C@@H]5OC(=O)CC(C)C)C[C@@H](C(=O)O)[C@H]4CC[C@@]3(C2)[C@H]1O,24.2% [at 25.6 µM] (inactive),
N=C(N)n1cc(/C=N\N=C(N)N)cn1,16.3% [at 11.4 µM] (inactive),
CC(=O)NBr,-7.32% (inactive),
NC(=O)CN1C[C@@H](O)CC1=O,,inactive
COc1ccc2cc1Oc1ccc(cc1)C[C@H]1c3cc(c(OC)cc3CCN1C)Oc1c(OC)c(OC)cc3c1[C@@H](C2)N(C)CC3,-36.6% [at 11.4 µM] (inactive),
CCN(CC)C(=O)N[C@H]1C[C@H]2c3cccc4[nH]cc(c34)C[C@@H]2N(C)C1,-1.43% (inactive),
O=C(CCCN1CCC2(CC1)C(=O)NCN2c1ccccc1)c1ccc(F)cc1,,inactive and 6.31 µM (active)
CP(=O)(O)CCCN,,inactive
NC(N)=NC(=O)c1nc(Cl)c(N)nc1N,23.9% [at 25.6 µM] (inactive),
COc1ccc2[nH]c3c(c2c1)CCNC3,0.139% (inactive),
C[C@@H]1O[C@H](O[C@@H]2CC[C@@]3(C=O)[C@H]4CC[C@@]5(C)[C@@H](C6=CC(=O)OC6)CC[C@@]5(O)[C@@H]4CC[C@]3(O)C2)C[C@H](O)[C@@H]1O,17.6% [at 25.6 µM] (inactive),
O=C(O)[C@@H]1[C@H](C(=O)O)[C@]2(Cl)C(Cl)=C(Cl)[C@@]1(Cl)C2(Cl)Cl,-2.94% [at 11.4 µM] (inactive),
CN[C@H](Cc1ccccc1)c1cccc(OC)c1O,,2 µM (active)
NCCCN1CCN(c2ccccc2)CC1,2.32% [at 11.4 µM] (inactive),
Cc1c(OCC(F)(F)F)ccnc1CS(=O)c1nc2ccccc2[nH]1 (stereo unspecified),,0.1 µM (active)

Structure (SMILES),"activity, negative = inhibition",AC50
CN1CCN(c2ccc3ccccc3n2)CC1,,inactive
O=C(CCN1CC2CCC(CC2)C1)c1cccs1,-19% [at 11.4 µM] (inactive),
NC[C@H](CC(=O)O)c1ccc(Cl)cc1,,2.51 µM (active)
c1cnc(N2CC[C@@]3(CCCNC3)C2)nc1,-7.58% (inactive),
Cc1nnc2ccc(-c3cccc(C(F)(F)F)c3)nn12,36.3% (inactive),
CCCCc1nc2ccccc2c(=O)n1-c1ccccc1[N+](=O)[O-],,14.1 µM (active)
c1ccc2c(c1)Sc1ccccc1N2C[C@H]1CN2CCC1CC2,38.1% [at 11.4 µM] (inactive),
O=C(O)CNC(=O)[C@@H](CS)Cc1ccccc1,-6.8% (inactive),
Oc1ccc([C@H](O)[C@@H]2CCCCN2)cc1O,10% [at 11.4 µM] (inactive),
COc1ccc(C[C@H]2NC[C@H](O)[C@@H]2OC(C)=O)cc1,,3.16 µM (active)
CC(=O)O[C@H]1CC[C@@]2(C)[C@@H](CC[C@H]3[C@H]2CC(=O)[C@@]2(C)[C@@H]3C[C@H]3CC(C)=CC(=O)[C@H]32)C1,-7.79% [at 11.4 µM] (inactive),
CNC(=O)Oc1ccc2c(c1)[C@@]1(C)CCN(C)[C@@H]1N2C,33.5% [at 25.6 µM] (inactive),
C=C[C@H]1CN2CC[C@@H]1C[C@H]2[C@@H](O)c1ccnc2ccccc12,-24.2% [at 25.6 µM] (inactive),
CC[C@@]1(O)C(=O)OCc2c1cc1n(c2=O)Cc2cc3c(NC(=O)CN)cccc3nc2-1,11.8% [at 11.4 µM] (inactive),
NC(=NCCc1ccc(I)cc1)SCCCc1cnc[nH]1,-36.4% (inactive),
C(=C/c1ccccc1)/CN1CCN(CCOC(c2ccccc2)c2ccccc2)CC1,,10 µM (active)
CC(O)(CS(=O)(=O)c1cccc(C(F)(F)F)c1)C(=O)Nc1ccc(C(F)(F)F)cc1 (stereo unspecified),,0.794 µM (active)
C[C@@H]1O[C@H](C[N+](C)(C)C)CS1,,inactive
NCCP(=O)(O)O,26% [at 11.4 µM] (inactive),
COc1cc2c(c(OC)c1OC)-c1ccc(O)c(=O)cc1[C@H](N)CC2,-2.81% [at 25.6 µM] (inactive),
CC[N@+]1(C)CCC[C@@H](OC(=O)C(O)(c2ccccc2)c2ccccc2)C1,,inactive
CC1=C(O)C(=O)[C@H]2O[C@@H]2C1=O,,0.158 µM (active)
Cc1ccc(S(=O)(=O)O[C@H]2CN3CCC2CC3)cc1,21.1% [at 11.4 µM] (inactive),
CCCN1CC[C@@H]2c3cc(O)ccc3CC[C@H]21,-19% (inactive),
Oc1ccc2c3c1O[C@H]1c4[nH]c5ccccc5c4C[C@]4(O)[C@H](C2)N(CC2CC2)CC[C@@]314,,10 µM (active)

# Source: PubChem BioAssay AID1851 (National Center for Advancing Translational Sciences (NCATS), 2009)
